Assay outcomes deposited in PubChem by Pan Lab, Icahn School of Medicine at Mount Sinai.
Many of the other results were omitted from the sample, so hits are more common in it than they were.
ROC1-CUL1 inh: human ROC1-CUL1 E3 ligase inhibition | inhibition, % at 10 µM | 140,000 compounds, 0.6% hits | in vitro K48 di-Ub FRET, acceptor:donor ratio, 45 min | P62877+Q13616 | AID 1347404; in the data active = inhibition above about 25%
* = called active by the depositor.

COc1ccc(-c2cc(=O)n(-c3ccccc3)[nH]2)cc1OC was read as ROC1-CUL1 inh 1.
Cc1ccc(C(=O)O)cc1-c1ccc(CC2=NC(=O)N(c3ccc(Cl)cc3)C2=O)o1 was read as ROC1-CUL1 inh 50*.
`Cc1ccc(NC(=O)c2ccc3c(c2)C(=O)N(CC(C)C)C3=O)c(C(=O)O)c1` gave ROC1-CUL1 inh 12.
CCN=C1CC=C(Br)C=C(C(=O)/C=C/c2c(Cl)cccc2Cl)C1=O was read as ROC1-CUL1 inh 90*.
For CCOc1cc(/C=C2\C(=O)NN(c3ccccc3)C2=O)cc(Cl)c1OCc1c(Cl)cccc1Cl the results were ROC1-CUL1 inh 86*.
O=C(Nc1cccc(Cl)c1)Nc1ccccc1C(=O)O was read as ROC1-CUL1 inh 2.
`COC12C=CC(CC1)C1=C2C(=O)c2c(OC(=O)c3ccccc3)ccc(OC(=O)c3ccccc3)c2C1=O` (stereo unspecified) gave ROC1-CUL1 inh 71*.
`O=C(Nc1ccc(N2CCCC2)c(Cl)c1)c1cccc2ccccc12` gave ROC1-CUL1 inh 2.
O=C(OCc1ccc(Cl)cc1)c1ccco1 was read as ROC1-CUL1 inh -1.
`CN1C=CC2=S1N(c1ccccc1)N=C2N=Nc1ccccc1` (stereo unspecified) gave ROC1-CUL1 inh -8.
`CC(=O)N=C1C(=O)c2c(NC(C)=O)cccc2C(=O)C1Br` (stereo unspecified) gave ROC1-CUL1 inh 60*.
Screening CCOc1cc(/C=C2\C(=O)NN(c3ccccc3)C2=O)cc(Br)c1OCCCOc1ccc(Cl)cc1 returned ROC1-CUL1 inh -15.
Screening CCCN1C(=O)c2ccc(C(=O)Nc3ccc(Br)cc3C(=O)O)cc2C1=O returned ROC1-CUL1 inh 9.
`O=C(Cc1cccs1)Nc1ccccc1O` gave ROC1-CUL1 inh -6.
`CCOc1cc(/C=C2/C(=O)NN(c3ccc(F)cc3)C2=O)ccc1OC(C)C` gave ROC1-CUL1 inh 5.
Cc1cccc(-c2cccc(NC(=O)C3CCCN3Cc3nccn3C)c2)c1 (stereo unspecified) was read as ROC1-CUL1 inh 3.
For COCCc1nc2ccc(C(=O)N3CCCC(OCc4cccnc4)C3)cc2o1 (stereo unspecified) the results were ROC1-CUL1 inh -4.
`CCOc1ccc(N=C2S/C(=C\c3cc(Cl)c(OCC(=O)O)c(OC)c3)C(=O)N2CC)cc1` gave ROC1-CUL1 inh 94*.
CCOC(=O)C1(CCOc2ccccc2)CCN(C(=O)c2ccnn2C)CC1 was read as ROC1-CUL1 inh 6.
Screening COc1cccc(/C=C/C(=O)C2C=C(Br)C=C(Br)C(=O)C2=O)c1 (stereo unspecified) returned ROC1-CUL1 inh -3.
Screening C=CCN1C(=O)/C(=C\c2cccc(OCc3ccc(F)cc3)c2)C(=O)NC1=S returned ROC1-CUL1 inh 1.
`CSc1nc(-c2ccc(C)cc2)[nH]c(=O)c1C#N` gave ROC1-CUL1 inh 7.
`C=CCOc1c(Br)cc(CNc2nccs2)cc1OCC` gave ROC1-CUL1 inh 10.
Cc1ccc(C)c(-c2[nH]c3c(c2-c2c(-n4cccc4)n(C)c(=O)n(C)c2=O)c(=O)n(C)c(=O)n3C)c1 was read as ROC1-CUL1 inh 9.
`OCc1cc(Br)c(OCc2ccccc2)c(Br)c1` gave ROC1-CUL1 inh 3.
CC(=O)c1ccc(-c2cccc(-c3ccn[nH]3)c2)nc1 was read as ROC1-CUL1 inh 3.
For O=C(O)c1cccc(N=C2C(=O)c3ccccc3C(=O)C2N2CCOCC2)c1 (stereo unspecified) the results were ROC1-CUL1 inh 54*.
O=C(N/N=C/c1ccc(Br)cc1O)c1n[nH]c2c1CCC2 was read as ROC1-CUL1 inh 11.
For CCSc1cnn(-c2ccccc2)c(=O)c1SCC the results were ROC1-CUL1 inh 15.
For CCOC(=O)C1(CCOc2ccccc2)CCN(Cc2ccccn2)CC1 the results were ROC1-CUL1 inh 0.
CN1C(=O)C(O)(CC(=O)c2ccc(Cl)s2)c2ccccc21 (stereo unspecified) was read as ROC1-CUL1 inh 1.
`CCOC(=O)C1(CCOC)CCCN(Cc2cccn2-c2ccc(Cl)cn2)C1` (stereo unspecified) gave ROC1-CUL1 inh -2.
COc1cccc(C(=O)N=C2Cc3cc(OC)ccc3OC2=O)c1 was read as ROC1-CUL1 inh -3.
`CCN(CC)c1ccc(/C=C2\C(=O)NC(=S)N(c3ccc(Br)cc3)C2=O)cc1` gave ROC1-CUL1 inh 28*.
`O=C(O)COc1ccc(/C=C2\SC(=S)N(c3cccc(Cl)c3)C2=O)cc1` gave ROC1-CUL1 inh 4.
Screening Cc1ccc(-c2csc3ncn(-c4ccc(Br)cc4)c(=O)c23)c(C)c1 returned ROC1-CUL1 inh 3.
Screening COc1ccc(-c2nc(SCC(=O)c3c(C)n(C)n(-c4ccccc4)c3=O)[nH]c2-c2ccc(OC)cc2)cc1 returned ROC1-CUL1 inh -8.
Screening CCOC(=O)c1ccc(-c2ccc(/C=C3/C(=N)N4N=C(c5ccc(C)cc5)SC4=NC3=O)o2)cc1 returned ROC1-CUL1 inh 2.
CCCN1CC=C2C(C#N)C(=N)C(C#N)(C#N)C(c3cccc(Br)c3)C2C1 (stereo unspecified) was read as ROC1-CUL1 inh -1.
O=C(Cc1ccc2ccccc2c1)Oc1ccccc1 was read as ROC1-CUL1 inh 11.
For Cc1ccc(-n2c(-c3ccccc3)cc(/C=C3\C(=O)NC(=S)N(c4ccc(C)c(C)c4)C3=O)c2-c2ccccc2)cc1 the results were ROC1-CUL1 inh 5.
Screening COc1cccc(C(=O)Oc2c(Sc3ccc(C)cc3)c(C)nn2C(C)(C)C)c1OC returned ROC1-CUL1 inh -3.
`COc1ccc(SC/C(N)=N\O)cc1OC` gave ROC1-CUL1 inh 9.
`CN1CCCN=C1C1Sc2ccccc2C1=O` (stereo unspecified) gave ROC1-CUL1 inh 8.
CC(C)(C#N)c1ccc([N+](=O)[O-])cc1 was read as ROC1-CUL1 inh -3.
For Cc1c(C(=O)O)cccc1-n1c(C)cc(/C=N/NC(=O)c2cc3ccccc3o2)c1C the results were ROC1-CUL1 inh 1.
`O=C(c1cc2n(n1)C(C(F)(F)F)CC(c1ccc(Br)cc1)N2)N1CCN(Cc2ccccc2)CC1` (stereo unspecified) gave ROC1-CUL1 inh -8.
`COc1ccccc1N1CCN(CCCCn2c(=O)c3ccccc3c(=O)n2C)CC1` gave ROC1-CUL1 inh 6.
`COC(=O)c1sc2nc(C)c(C)c(C)c2c1N` gave ROC1-CUL1 inh -3.
`Cc1ccc(N=C2S/C(=C/c3ccccc3OCC(=O)N3CCOCC3)C(=O)N2Cc2ccccc2)cc1` gave ROC1-CUL1 inh 2.
For COC12C=CC(CC1)C1C(=O)c3cccc(O)c3C(=O)C12 (stereo unspecified) the results were ROC1-CUL1 inh 1.
O=C1NN(c2ccccc2)C(=O)/C1=C/c1ccccc1OCc1ccc(Cl)c(Cl)c1 was read as ROC1-CUL1 inh 17.
COc1cc(/C=C2\SC(=Nc3cccc(Br)c3)NC2=O)ccc1OCC(=O)O was read as ROC1-CUL1 inh 30*.
O=C(COc1ccccc1-c1ccnn1-c1ccccc1)N/N=C/c1coc2ccc(Cl)cc2c1=O was read as ROC1-CUL1 inh 60*.
Screening Cc1ccc(COc2ccccc2/C=C2\C(=O)NN(c3ccccc3)C2=O)cc1 returned ROC1-CUL1 inh 14.
Screening O=C(/C=C/c1ccco1)CC1(O)C(=O)N(Cc2ccccc2Cl)c2ccccc21 (stereo unspecified) returned ROC1-CUL1 inh 5.
For Cc1ccc(C(O)C#CC23CC4CC(CC(C4)C2)C3)o1 (stereo unspecified) the results were ROC1-CUL1 inh 99*.
`COc1cc(Br)cc(/C=N/NC(=O)CSc2nnc(-c3ccc(C)cc3)n2C)c1O` gave ROC1-CUL1 inh 17.
`COCCN(CC1CCN(Cc2ccccc2F)CC1)C(=O)c1ccco1` gave ROC1-CUL1 inh 6.
